Our source for the growth values is PubChem BioAssay (NCI).

The structures appear in SMILES notation. This is part of a sample that, as a whole, favours compounds with a hit. Of some 83,000 tested, about 20% had one in any assay.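 96-well plates, one dose, 48 hours. Percent growth reported; active if below 10.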 A number with no mark means an inactive call.

This test has as its system KM12 colon. The test can be described thus: NCI-60 one-dose screen, 48 h (100 = growth as untreated, 0 = no growth, -100 = all killed). The following applies: 10 µM unless noted.
`CCN(CC)Cc1c(-c2cccc(OC(F)(F)F)c2)[nH]c2ccc(N3CCCC3)cc2c1=O`: the growth is 95.9%.

On to `CCCCOc1ccc(S(=O)(=O)N2CCN(c3nccc(N4CCOCC4)n3)CC2)cc1`, for which the growth is 16%.

On to `O=c1cc(-c2ccccc2)nc2sc(-c3c[nH]c4ccc(Br)cc34)nn12`, for which the growth is 103%.
